PubChem BioAssay (NCI)
Compounds without any hit were thinned out: in the full panel of roughly 79,000, 15% have a hit. No stated cut-off is given here; in the data, active means growth inhibition above about 70%; inactive means the rest. Where a SMILES comes first, the peptide text is derived from it. Bridges are numbered along the chain shown (N, C = ends). [ ]: non-standard residue; d: D form. The star is where a group is joined. ξ: configuration not given here. ξNMePhe(4-NMe2) = CNC(Cc1ccc(N(C)C)cc1)C(=O)O; Picolinoyl(3-OH) = O=C(c1ncccc1O)*; ξPip(4-oxo) = O=C1CCNC(C(=O)O)C1; Phg = N[CH](C(=O)O)c1ccccc1; Abu = CC[CH](N)C(=O)O

Key:
[1] = NCI Yeast Anticancer Drug Screen. Data for the mec2-1 strain (AID 157); details: S. cerevisiae mec2-1 strain, at 50.0 µM, stronger effect = higher value
In short: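 Vehicle-treated cultures served as reference for growth inhibition of compound-exposed mec2-1 yeast.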

[2] = NCI Yeast Anticancer Drug Screen. Data for the sgs1 mgt1 strain (AID 161);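 further: 0% = growth of cultures given vehicle only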; details: S. cerevisiae sgs1 mgt1 strain, at 50.0 µM, stronger effect = higher value
In short: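 Genetically altered yeast, compound exposure, growth inhibition relative to vehicle.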

[3] = NCI Yeast Anticancer Drug Screen. Data for the cln2 rad14 strain (AID 165);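 further: 0% = growth equal to vehicle treated cultures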; details: S. cerevisiae cln2 rad14 strain, at 50.0 µM, stronger effect = higher value
In short: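 Each compound was tested on cln2 rad14 yeast. Inhibition of growth was calculated against vehicle-exposed controls.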

[4] = NCI Yeast Anticancer Drug Screen. Data for the bub3 strain (AID 167); details: S. cerevisiae bub3 mutant strain, at 50.0 µM, stronger effect = higher value
In short: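 Inhibition values come from growth of compound-treated mutant yeast normalised to vehicle-treated controls.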

[5] = NCI Yeast Anticancer Drug Screen. Data for the mlh1 rad18 strain (AID 175); details: S. cerevisiae mlh1 rad18 strain growth inhibition; at 50.0 µM; stronger effect = higher value
In short: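 Vehicle-treated cultures served as the reference for growth inhibition in a yeast strain carrying DNA damage repair alterations exposed to each compound.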

Measured: growth inhibition

O=C(Nc1ccccc1)OCCc1ccccc1
inactive: [1] 37.8% | [2] 27.4% | [3] 42.9% | [4] 37.6% | [5] 34.2%

O=c1[nH]c(O)c(/C=C2/C=Nc3ccccc32)[nH]1
inactive: [1] -5.85% | [2] -8.35% | [3] -15.2% | [4] 4.1% | [5] 0.6%

O=C(O)C(c1ccccc1)C(O)c1ccccc1 (stereo not given)
inactive: [1] -21.4% | [2] -22.7% | [3] -26.1% | [4] -30.4% | [5] -7.45%

CC(=O)OC1CC2C(C)(C)OC3CC(=O)OCC32C2CCC3(C)C(=CCC3c3ccoc3)C12C (stereo not given)
inactive: [1] -5.7% | [2] -26.6% | [3] 17.8% | [5] 1.1%

[O-][N+](=Nc1cccc(Cl)c1)c1cccc(Cl)c1
inactive: [1] -30.9% | [2] 24.9% | [4] 21.2% | [5] 15.1%

CCOc1ccccc1/C=N/Nc1nc2ccccc2o1
inactive: [1] 0.4% | [2] -2.8% | [3] -23.8% | [4] 6.85% | [5] 33.6%

COc1cc(C(=O)N/N=C/c2cccc([N+](=O)[O-])c2)cc(OC)c1OC
inactive: [1] -13.4% | [2] -41.9% | [3] 24.4% | [4] -39.2% | [5] -64.5%

CCC1NC(=O)C(NC(=O)c2ncccc2O)C(C)OC(=O)C(c2ccccc2)NC(=O)C2CC(=O)CCN2C(=O)C(Cc2ccc(N(C)C)cc2)N(C)C(=O)C2CCCN2C1=O (stereo not given) (tested in a mixture with another compound) ({Picolinoyl(3-OH)}-T[Abu]P[ξNMePhe(4-NMe2)][ξPip(4-oxo)][Phg]; ester 1-C; configuration not given here)
inactive: [1] -5.15% | [2] 3.3% | [3] 20.7% | [4] 9.45% | [5] -14.7%

N#Cc1ccc(NC(=O)Nc2cccc(C#N)c2)cc1
inactive: [1] -12.3% | [2] -9.75% | [3] -15.1% | [5] -15.6%

S=c1nn[nH]c2ccccc12
inactive: [1] 22.6% | [2] 8.6% | [3] 8.1% | [5] 8.25%

COc1ccc(C2(O)CCCCC2)cc1
inactive: [1] -13.2% | [2] 2.85% | [3] 6.45% | [4] 7.35% | [5] 28.2%

CC1CCC2C(C)(C)C3CC12CC1OC13C (stereo not given)
inactive: [1] -30.4% | [2] 0.7% | [4] 0.65% | [5] -14.5%

Nc1ccc(NC(=O)c2cccc(N)c2)cc1
inactive: [1] 3.5% | [2] 6.4% | [3] -7.8% | [4] 19.2% | [5] 22%

Cc1ccc(C)n1-c1ccsc1C(=O)NNC(=O)C(Cl)Cl
inactive: [1] 13.9% | [2] 24.8% | [3] 21.1% | [4] 21.7% | [5] 20.7%

O=C1OC(c2ccc(F)cc2)CC1CN1CCOCC1 (stereo not given)
inactive: [2] 30.6% | [3] 27.3% | [4] 24.3% | [5] 38.5%

CCOC(=O)Nc1cc2c(c(N)n1)N=C(c1ccccc1)CO2
inactive: [1] 27.7% | [2] 34% | [3] 16.5% | [4] 14.8% | [5] -21.9%

CCCCC(CC)COC(C)=O (stereo not given)
inactive: [2] 2.15% | [3] 5.2% | [5] 13.8%

CC1Cc2ccccc2O1 (stereo not given)
inactive: [1] 0.35% | [2] -3.7% | [3] -2.35% | [4] 2.9% | [5] 11%

CC1(C)S(=O)(=O)OCCOS1(=O)=O
inactive: [1] 16.6% | [3] -20.5% | [5] 0.15%

CC(=O)CC(=O)N(C)C
inactive: [2] 6.9% | [3] -13.9% | [4] -2.5% | [5] 24.2%

O=C1NC(=O)C2C(=O)NC(=O)C1C21CCc2ccccc21 (stereo not given)
inactive: [1] -16.6% | [2] -23.5% | [3] -4.25% | [4] -41.9% | [5] -7.45%

CC(C)(C)c1cc(O)c(C(C)(C)C)cc1O
inactive: [1] -0.05% | [2] 6.05% | [3] -1.85% | [4] 0.15% | [5] 11.2%

Cc1nc2c(ccc3ccccc32)s1
inactive: [1] -5.35% | [2] 22.7% | [3] 6.45% | [4] 3.5% | [5] 15.4%

CCS(=O)(=O)c1cc(=O)[nH]c(=O)[nH]1
inactive: [1] 24.9% | [2] -30.9% | [4] -1.45% | [5] -1.6%

COCCCC/C(=N\OCCN)c1ccc(C(F)(F)F)cc1
inactive: [1] 4.6% | [2] 12.6% | [3] -3.9% | [4] -0.35% | [5] 25.3%

c1ccc2c(c1)Sc1ccccc1S2
inactive: [1] 6.8% | [2] 22.1% | [3] -19.6% | [4] -3.6% | [5] -18.6%

COc1ccccc1NC(=O)c1cc2cc(Br)ccc2cc1O
inactive: [1] 41.1% | [2] 55.7% | [3] 41.6% | [4] 49% | [5] 34.2%

Brc1cnc2ccccc2c1
inactive: [1] 9.05% | [2] 26.7% | [3] -7.65% | [4] -2.55% | [5] 22.2%

CN(C)CCC(=O)c1ccc(O)cc1
inactive: [1] 8.65% | [2] 3.25% | [3] -22.2% | [4] -14.8%

O=C(Nc1ccccc1C(=O)NCC1CC1)c1cccs1
inactive: [1] -29.9% | [2] 3.4% | [4] 5.9% | [5] -1.6%

CC(=O)NC(N)=S
inactive: [1] 3.75% | [2] -23.1% | [3] -3.05% | [4] -3.25% | [5] -7%

O=c1cc(-c2ccccc2)[nH]c2c1CCCC2
inactive: [1] -21.4% | [2] -12.2% | [3] -23.8% | [5] -3.5%

O=C(Nc1cccc(NC(=O)Nc2cc(C(F)(F)F)ccc2Cl)c1)Nc1cc(C(F)(F)F)ccc1Cl
inactive: [1] -15.8% | [2] 9.55% | [3] 19.4% | [4] 14.9% | [5] 11.7%

CCCNc1ccc(C2=NCCCN2)cc1
inactive: [1] -19.1% | [2] -3.9% | [3] 7.25% | [4] 17.5% | [5] -1.5%
